Assay results published in PubChem BioAssay (EPA / NIEHS).
Records with an inconclusive call do not appear. Active and inactive are the calls of the source. How the source made its calls, unless noted: active means hit-call score of the fitted dose curve at least 0.9, where 1 is the maximum; inconclusive means response in the unintended direction; inactive means score below 0.9.

What was measured:
[1] = read-out: Cellular tumor antigen p53 (Homo sapiens) (UniProt P04637); experiment: LTEA_HepaRG_TP53: Life Technologies and Expression Analysis (LTEA) Assay for Tumor Protein P53 (TP53) using HepaRG (AID 2283537; active means hit-call score of the fitted dose curve at least 0.9, where 1 is the maximum; inactive means score below 0.9); settings: mRNA level, 48 h; actives raise or lower the signal
Outline: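 TP53 transcript measured by qRT-PCR, normalized to three housekeeping genes, after 48 h treatment of human HepaRG cultures with chemicals from 100 uM downward in half-log steps (0.5% DMSO vehicle, serum-free induction medium). Up- or down-regulation fitted against DMSO.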

[2] = read-out: UDP glucuronosyltransferase (UGT1A1), UGT1A1 (gene 54658); experiment: LTEA_HepaRG_UGT1A1: Life Technologies and Expression Analysis (LTEA) Assay for UDP glucuronosyltransferase (UGT1A1) using HepaRG (AID 2283538; active means hit-call score of the fitted dose curve at least 0.9, where 1 is the maximum; inactive means score below 0.9); settings: mRNA level, 48 h; actives raise or lower the signal
Outline: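 mRNA induction or loss of UGT1A1, by TaqMan qRT-PCR, in duplicate HepaRG wells after 48 h exposure to half-log dilutions topping at 100 uM; DMSO (0.5%) served as baseline.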

[3] = read-out: UDP glucuronosyltransferase (UGT1A6), UGT1A6 (gene 54578); experiment: LTEA_HepaRG_UGT1A6: Life Technologies and Expression Analysis (LTEA) Assay for UDP glucuronosyltransferase (UGT1A6) using HepaRG (AID 2283539; active means hit-call score of the fitted dose curve at least 0.9, where 1 is the maximum; inactive means score below 0.9); settings: mRNA level, 48 h; actives raise or lower the signal
Outline: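 Differentiated HepaRG cells, ~100,000/well, were exposed for 48 h in serum-free induction medium with 0.5% DMSO to 8-point half-log series topping at 100 uM, in duplicate. mRNA measured by Fluidigm TaqMan qRT-PCR, normalized to ACTB, GAPDH and POLR2A.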

[4] = read-out: X-box binding protein 1 (XBP1), XBP1 (gene 7494); experiment: LTEA_HepaRG_XBP1: Life Technologies and Expression Analysis (LTEA) Assay for X-box binding protein 1 (XBP1) using HepaRG (AID 2283540; active means hit-call score of the fitted dose curve at least 0.9, where 1 is the maximum; inactive means score below 0.9); settings: mRNA level, 48 h; actives raise or lower the signal
Outline: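 Differentiated human HepaRG cells in serum-free induction medium exposed 48 h in duplicate to eight half-log concentrations up to 100 uM in 0.5% DMSO. XBP1 mRNA measured by Fluidigm TaqMan qRT-PCR, normalized to ACTB, GAPDH, POLR2A; bidirectional fitting against DMSO.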

[5] = LTEA_HepaRG_LDH_cytotoxicity: Cytotoxicity Assessment in the Life Technologies and Expression Analysis (LTEA) Assay (AID 2283563);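 on AC50: LDH activity released into spent culture medium as a marker of cell death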
Outline: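 Differentiated HepaRG cells in serum-free induction medium, exposed 48 h in duplicate to 8 half-log concentrations up to 100 uM in 0.5% DMSO. Cytotoxicity from LDH measured in spent medium, fit relative to DMSO.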

[6] = ATG_XTT_Cytotoxicity: Cytotoxicity Assessment in the Attagene TRANS-FACTORIAL HepG2 Assay (AID 2283584);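 on AC50: XTT signal for cell number as viability in transfected HepG2 cells; cells exposed to compound for 24 h before reading; active means loss of viability signal versus DMSO baseline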
Outline: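 HepG2 cells transiently transfected with GAL4-UAS multiple reporter units, dosed 24 h; cytotoxicity read by XTT as loss of signal versus DMSO baseline.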

[7] = TOX21_p53_BLA_p2_viability: Viability Assessment in the Tox21 HCT-116 p53 Agonism Beta-lactamase Assay, Phase 2 (AID 2283591);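 further: actives lower the ATP signal meaning cytotoxicity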
Outline: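 HCT-116 p53-bla cells (4000/well) rested 5 h at 37C, then received compounds in DMSO (217-fold dilution) for 16 h at 37C, 5% CO2. After the CCF4 read, CellTiter-Glo was added; ATP luminescence was read after 30 min at room temperature.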

[8] = target: Cellular tumor antigen p53 (Homo sapiens) (UniProt P04637); experiment: TOX21_p53_BLA_p2_ratio: Tox21 HCT-116 p53 Agonism Beta-lactamase Assay, Ratio, Phase 2 (AID 2283592)
Chain of Cellular tumor antigen p53 (Homo sapiens) (P04637 whole entry, looked up): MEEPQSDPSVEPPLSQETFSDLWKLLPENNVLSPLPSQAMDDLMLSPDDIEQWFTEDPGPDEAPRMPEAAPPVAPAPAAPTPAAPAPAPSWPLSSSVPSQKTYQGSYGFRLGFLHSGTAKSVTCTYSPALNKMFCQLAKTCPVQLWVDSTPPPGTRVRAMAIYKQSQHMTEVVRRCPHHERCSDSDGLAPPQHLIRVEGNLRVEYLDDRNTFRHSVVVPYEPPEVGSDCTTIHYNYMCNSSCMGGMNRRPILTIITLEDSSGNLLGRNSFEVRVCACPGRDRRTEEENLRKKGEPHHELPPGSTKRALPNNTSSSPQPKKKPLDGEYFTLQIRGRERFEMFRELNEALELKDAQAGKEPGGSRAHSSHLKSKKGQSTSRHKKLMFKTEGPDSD
Outline: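 First, HCT116 reporter cells settle for 5 h at 37C. Next, DMSO compound solutions are pinned in (217-fold dilution) and left 16 h. Finally, CCF4-AM substrate is loaded 2 h at room temperature and the 460/530 nm ratio read.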

[9] = TOX21_p53_BLA_p3_viability: Viability Assessment in the Tox21 HCT-116 p53 Agonism Beta-lactamase Assay, Phase 3 (AID 2283593);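 further: cells exposed to compound for 16 h before reading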
Outline: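 HCT-116 cells (4000/well) rested 5 h at 37C, then got DMSO compounds by pin tool (217-fold dilution) for 16 h at 37C, 5% CO2. After the bla read, CellTiter-Glo was added and luminescence read at 30 min, room temperature.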

[10] = target: Cellular tumor antigen p53 (Homo sapiens) (UniProt P04637); experiment: TOX21_p53_BLA_p3_ratio: Tox21 HCT-116 p53 Agonism Beta-lactamase Assay, Ratio, Phase 3 (AID 2283596)
Outline: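 Cells were seeded at 4000/well, rested 5 h at 37C, then dosed with DMSO compound solutions (217-fold dilution) for 16 h. CCF4-AM substrate was loaded for 2 h at room temperature, and the 460/530 nm emission ratio was fitted for gain of signal versus DMSO.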

[11] = TOX21_p53_BLA_p5_viability: Viability Assessment in the Tox21 HCT-116 p53 Agonism Beta-lactamase Assay, Phase 5 (AID 2283600)
Outline: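 Decreased CellTiter-Glo luminescence denotes lost viability. Exposure: 16 h at 37C, 5% CO2, with compounds from DMSO stocks diluted 217-fold in wells of 4000 cells.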

[12] = target: Cellular tumor antigen p53 (Homo sapiens) (UniProt P04637); experiment: TOX21_p53_BLA_p4_ratio: Tox21 HCT-116 p53 Agonism Beta-lactamase Assay, Ratio, Phase 4 (AID 2283601)
Outline: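 HCT116 cells carrying an inducible beta-lactamase reporter were plated at 4000 cells/well, rested 5 h, then exposed to compounds in DMSO (217-fold dilution) for 16 h at 37C. CCF4-AM substrate was loaded 2 h at room temperature; 460/530 nm emission ratio scored gain-of-signal versus DMSO.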

[13] = Tanguay_ZF_120hpf_MORT_legacy: (Legacy) Oregon State University Tanguay Lab 120 Hour Post-fertilization zebrafish Assay for Mortality (AID 2283633);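 on AC50: fitted as increase in binary mortality versus DMSO negative control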
Outline: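 Dechorionated Tropical 5D wild-type zebrafish embryos, one per well from 6 hpf, static exposure in 0.64% DMSO at 28C until 120 hpf. Mortality scored as binary by brightfield microscopy at 24 and 120 hpf.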

[14] = Tanguay_ZF_120hpf_YSE_legacy: (Legacy) Oregon State University Tanguay Lab 120 Hour Post-fertilization zebrafish Assay for Yolk Sac Edema (AID 2283634);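 on AC50: actives raise the incidence of yolk sac edema above the DMSO baseline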
Outline: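 Dechorionated Tropical 5D wild-type zebrafish embryos were exposed statically, one per well, from 6 to 120 hpf at 28C in 0.64% DMSO. Yolk sac edema was scored present/absent by brightfield at 120 hpf, and dead embryos were excluded.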

[15] = Tanguay_ZF_120hpf_AXIS_legacy: (Legacy) Oregon State University Tanguay Lab 120 Hour Post-fertilization zebrafish Assay for Body Axis Malformation (AID 2283635);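 on AC50: potency for an increased fraction of larvae scored with body axis malformation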
Outline: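 Dechorionated wild-type Tropical 5D zebrafish embryos, one per well, statically exposed from 6 hpf to 120 hpf at 28C in 0.64% DMSO final. Body axis malformation scored present/absent by brightfield microscopy at 120 hpf; dead embryos excluded.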

[16] = Tanguay_ZF_120hpf_EYE_legacy: (Legacy) Oregon State University Tanguay Lab 120 Hour Post-fertilization zebrafish Assay for Eye Malformation (AID 2283636);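 further: binary presence or absence of eye malformation scored by brightfield in 120 hpf larvae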
Outline: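 Static waterborne exposure of dechorionated zebrafish embryos (strain Tropical 5D), 6 to 120 hpf, sealed plates at 28C, 0.64% DMSO vehicle. Eye malformation is scored as a binary endpoint, with gain of signal analysed relative to DMSO.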

[17] = Tanguay_ZF_120hpf_SNOU_legacy: (Legacy) Oregon State University Tanguay Lab 120 Hour Post-fertilization zebrafish Assay for Snout Malformation (AID 2283637)
Outline: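 Dechorionated zebrafish, individually housed from 6 hpf in covered, sealed wells at 28C with 0.64% DMSO vehicle, were examined at 120 hpf for snout malformation. Responses were binary and analysed positive-direction relative to DMSO.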

[18] = read-out: Thyroid Hormone Responsive (THRSP), THRSP (gene 7069); experiment: LTEA_HepaRG_THRSP: Life Technologies and Expression Analysis (LTEA) Assay for Thyroid Hormone Responsive (THRSP) using HepaRG (AID 2283536; active means hit-call score of the fitted dose curve at least 0.9, where 1 is the maximum; inactive means score below 0.9); settings: mRNA level, 48 h; actives raise or lower the signal
Outline: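 Cell model: human HepaRG, approx. 100,000 cells/well, 0.5% DMSO vehicle. Exposure lasts 48 h; phenobarbital 1 mM serves as induction positive control. Gene expression is measured by qRT-PCR against three endogenous control genes.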

[19] = TOX21_p53_BLA_p4_viability: Viability Assessment in the Tox21 HCT-116 p53 Agonism Beta-lactamase Assay, Phase 4 (AID 2283597);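 further: hits lower the luminescence signal meaning cytotoxicity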
Outline: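 4000 HCT116 cells per well; 5 h attachment; compounds from DMSO, 217-fold dilution; 16 h at 37C. Then CCF4-AM, 2 h RT, followed by CellTiter-Glo, 30 min RT, luminescence. Decrease = cytotoxicity.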

Measured: AC50

O=C(O)CN(CC(=O)O)CC(=O)O
not listed: [18] | [19]
inactive: all other assays above

Cc1ccc(-c2cc(C(F)(F)F)nn2-c2ccc(S(N)(=O)=O)cc2)cc1
active: [2] 86.3 µM | [3] 71.6 µM | [4] 50 µM | [5] 74.4 µM | [6] 149 µM
inactive: [18] | [13] | [14] | [15] | [16] | [17]

CC(=O)CC(c1ccccc1)c1c(O)c2ccccc2oc1=O (configuration not stated)
inactive: [2] | [3] | [4] | [6] | [13] | [14] | [15]
active: [18] 34.5 µM

CC(COCC(C)OC(=O)c1ccccc1)OC(=O)c1ccccc1 (configuration not stated)
inactive: [18] | [2] | [3] | [4] | [5] | [13] | [14] | [15] | [16] | [17]

S=c1[nH]c2ccccc2s1
active: [14] 11.7 µM | [15] 36.7 µM | [16] 42.1 µM | [17] 40.7 µM
not listed: [11] | [18]
inactive: all other assays above

COc1ccc(C(=O)Nc2nc3ccccc3c(NCc3ccccc3)c2C#N)cc1
active: [2] 3.8 µM | [4] 13.2 µM | [8] 60.1 µM | [12] 72.8 µM
not listed: [6] | [7] | [9] | [11] | [16] | [18]
inactive: all other assays above

CN(C)C(=O)NC1(c2ccccc2)CCN(CC[C@@]2(c3ccc(F)c(F)c3)CN(C(=O)c3ccccc3)CCO2)CC1
active: [5] 73.5 µM | [19] 65 µM
not listed: [6] | [9] | [18]
inactive: all other assays above

COC(=O)CCCC(=O)OC
not listed: [9] | [18]
inactive: all other assays above

C=CCc1ccc(OC)c(OC)c1
not listed: [6] | [13] | [18] | [19]
inactive: all other assays above

O=C(N[C@@H](c1ccccc1)[C@@H]1CCCCN1)c1cccc(C(F)(F)F)c1Cl
active: [2] 57.7 µM | [3] 69.1 µM | [5] 43 µM | [13] 26.6 µM
inactive: [18] | [4] | [14] | [15] | [16] | [17]

O=NO
inactive: [18] | [2] | [3] | [4] | [13] | [14] | [15] | [16] | [17]

CSc1ccc(Oc2ccc(S(N)(=O)=O)cc2CN(C)C)cc1C
inactive: [18] | [2] | [3] | [4] | [13] | [14] | [15] | [16] | [17]

NC1CCCCC1
not listed: [1] | [7] | [8] | [9] | [10] | [11] | [12] | [19]
inactive: all other assays above

CC(C)OC(=O)C(C)(C)Oc1ccc(C(=O)c2ccc(Cl)cc2)cc1
active: [2] 3.76 µM | [3] 0.0504 µM
inactive: [18] | [4] | [5] | [6] | [13] | [16]

CCCCCCCCCCCCCCCCO
inactive: [18] | [2] | [3] | [4] | [6] | [13] | [14] | [15] | [16] | [17]

CCCCC(CC)COP(=O)(OCC(CC)CCCC)OCC(CC)CCCC (configuration not stated)
active: [2] 13.3 µM
not listed: [8] | [12] | [18]
inactive: all other assays above
